MITF primary = blocks human microphthalmia-associated transcription factor. AlphaScreen MITF homodimerization, bead proximity signal. inhibition, % at 2.6 µM. 650,000 compounds, 0.91% hits; in the data active means inhibition above about 50%
TEAD-YAP block = TEAD-YAP interaction inhibition. HEK-TIYL cells, TEAD-Gal4/YAP UAS-luciferase luminescence. inhibition, % at 9.12 µM. 640,000 compounds, 1.4% hits. AID 1259422; in the data active means inhibition above about 32%
GPR151 activ = activators of human GPR151 | 650,000 compounds, 1% hits | PathHunter beta-arrestin GPR151 cells, luminescence | activation, % at 11.2 µM; in the data active means activation above about 4.9%
Target sequence (Q8TDV0 whole entry, looked up): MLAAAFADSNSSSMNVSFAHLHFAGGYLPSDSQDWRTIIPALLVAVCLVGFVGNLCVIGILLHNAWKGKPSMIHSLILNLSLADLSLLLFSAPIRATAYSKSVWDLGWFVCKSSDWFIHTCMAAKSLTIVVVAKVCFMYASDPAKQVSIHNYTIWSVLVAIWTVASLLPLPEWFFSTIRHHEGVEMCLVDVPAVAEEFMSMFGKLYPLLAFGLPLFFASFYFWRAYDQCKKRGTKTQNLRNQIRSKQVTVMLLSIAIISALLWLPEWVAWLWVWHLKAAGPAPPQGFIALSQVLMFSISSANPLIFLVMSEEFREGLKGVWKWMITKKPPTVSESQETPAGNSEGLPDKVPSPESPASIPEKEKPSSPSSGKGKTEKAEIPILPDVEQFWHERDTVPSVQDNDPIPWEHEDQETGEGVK
FBW7 act = human FBW7 E3 ligase activation, primary screen. AlphaScreen FBW7–phospho-cyclin E peptide binding, activator screen. AID 1259310. normalized activity (activation), % at 26.1 µM. Q969H0. 650,000 compounds, 0.13% hits; in the data active means normalized activity above about 1.9%;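 further: purified mutant Fbw7 with reduced substrate affinity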
Large screens that a line does not name were inactive; ! = not active in a repeat. This is a sample that favours compounds with a hit; in the whole collection about 3.5% have one here.

COC(=O)c1ccc2nc(C)cc(Nc3ccc(OC)cc3)c2c1	none
Cc1cccc(OCC(=O)Nc2nccs2)c1	TEAD-YAP block 53.5
O=C(Cn1ccc2ccccc21)N1CCC(Cn2cnc3ccccc32)CC1	none
CC(=O)Nc1ccc(Nc2nc(Nc3ccc(N4CCOCC4)cc3)nc3c2ncn3-c2ccsc2)cc1	TEAD-YAP block 38
Cn1ccc2cc(Nc3nccc(-c4cncc(N5CCOCC5)c4)n3)ccc21	TEAD-YAP block 81
Cc1oc(-c2ccc(Cl)cc2)nc1CN1CCCC(C(=O)NCCN2CCCC2)C1 (centres undefined)	none
COc1cccc(/C=N/NC(=O)c2cc(O)c(O)c(O)c2)c1O	none
COc1ccc(-c2nc(Nc3ccc(N4CCOCC4)cc3)c3ncn(-c4ccccc4)c3n2)cn1	TEAD-YAP block 34
COc1ccccc1CNC(=O)c1ccc2nc(-c3ccc(OC)c(OC)c3)c(-c3ccc(OC)c(OC)c3)nc2c1	none
COc1ccc(/C=C2/SC(=Nc3cccc(C)c3)NC2=O)c(OC)c1	TEAD-YAP block 54
COc1ccccc1/C=C1/SC(=S)N(CCCCCC(=O)O)C1=O	TEAD-YAP block 58
COc1ccccc1-c1ocnc1C(=O)Nc1ccccc1C(=O)N1CCCC1	none
Cc1cc(=O)oc2cc(OCc3ccc(C(=O)NNC(=O)c4ccccc4)cc3)ccc12	none
O=C1CCCC2=C1C(c1cccs1)Nc1ccc(C(=O)c3ccccc3)cc1N2 (centres undefined)	TEAD-YAP block 55
Cc1cnc(N2CCN(Cc3ccc4c(c3)OCO4)CC2)nc1NC1CC1	none
CC(CC(=O)NNC(=O)c1cccc([N+](=O)[O-])c1)=Nc1ccc2ccccc2c1	none
NC(=O)/C(=N/O)c1nc(-c2ccc(Br)cc2)cs1	none
N#CC1=C(N)Oc2n[nH]c(-c3ccccc3)c2C1c1ccc([N+](=O)[O-])cc1Cl (centres undefined)	none
O=C(O)c1cccc(NC(=O)c2ccc(Oc3ccccc3)cc2)c1	TEAD-YAP block 93.2
c1ccc(C2=NNC(=NC3CC3)SC2)cc1	TEAD-YAP block 80
O=C(O)c1cc2c(ccc3ccccc32)o1	none
CCC(C)c1ccc(OCCOc2ccc(/C=C3/C(=N)N4N=C(C(C)C)SC4=NC3=O)cc2OC)cc1 (centres undefined)	none
CCOc1ccc(/C=N/NC(=O)c2ccccc2C)cc1	none
COc1cc(C(=O)OCC(C)=O)ccc1OCc1c(C)noc1C	TEAD-YAP block 48
Cc1ccc(/C=C2/SC(=S)N(Cc3cccnc3)C2=O)cc1	none
CCOC(=O)c1cc(NC(=O)Cn2cc(C=O)c3ccccc32)ccc1Cl	TEAD-YAP block 35
COc1ccccc1N1CCN(C(=O)c2nc(SC)ncc2Cl)CC1	TEAD-YAP block 49
CCOC(=O)C1CCN(c2c(NC(c3ccccc3)c3ccccc3)c(=O)c2=O)CC1	none
CC(=O)Nc1cccc(Nc2nc(-c3ccccc3F)nc3ccccc23)c1	TEAD-YAP block 32.3
O=C(NCCN1CCOCC1)c1cccc(-c2ccc(N3CCOCC3)nc2)n1	none
O=C(C1CCN(c2ccc(N3CCOCC3)nn2)CC1)N1CCc2ccccc2C1	none
CC1CCN(CC(=O)Nc2ccccc2N2CCCCC2)CC1	none
Cc1ccc(C)c(NC(=O)CN(C)C(=O)CCl)c1	TEAD-YAP block 72.6
O=[N+]([O-])c1cccc(NC(c2ccco2)c2ccc3cccnc3c2O)c1 (centres undefined)	MITF primary 82, TEAD-YAP block 75
CC(C)CC(NC(=O)c1ccccc1)C(=O)OCC(=O)c1ccccc1 (centres undefined)	none
CN(C)c1cccc(Nc2nc(NC3CC3)c3ncn(-c4ccsc4)c3n2)c1	TEAD-YAP block 33
Cc1cc(C(=O)N2CCN(Cc3ccccc3)CC2)on1	FBW7 act 1.9
CCOC(CNC(=O)CNC(=O)Cn1cnc2sc(C)c(C)c2c1=O)OCC	none
COc1cc(/C=C2\SC(=N)N(c3ccc4c(c3)OCO4)C2=O)ccc1OCc1ccc(F)cc1	none
O=C(N/N=C/c1ccccc1)c1cccc(O)c1	TEAD-YAP block 34
COc1ccc(/C=C2\SC(=O)N(CO)C2=O)c(OC)c1	none
Cc1ccccc1C1C(C#N)=C(N)N(N(C)C)C2=C1C(=O)CC(c1ccccc1)C2 (centres undefined)	TEAD-YAP block 64
c1ccc(-c2ccnc(NC3CCNCC3)n2)cc1	none
Cc1cc(C)nc(N2CCC(C(=O)Nc3cc(F)ccc3C)CC2)n1	none
N#Cc1cc(-c2ccc(F)cc2)no1	none
O=S(=O)(Cc1ccccc1)N1CCN(CC2CC3C=CC2C3)CC1 (centres undefined)	none
OCC1CCCN1c1nc(NCc2cccnc2)c2ncn(-c3ccccc3)c2n1 (centres undefined)	TEAD-YAP block 44
O=c1c(-c2ccc(O)cc2)coc2cc(O)ccc12	TEAD-YAP block 73.2!
Nc1c(C(=O)NCc2ccccc2)nnn1Cc1cccc(C(F)(F)F)c1	TEAD-YAP block 48
O=[N+]([O-])c1ccc2nc(-c3ccc(OC(F)F)cc3)cn2c1	TEAD-YAP block 45
COc1ccc(Br)cc1/C=N/N=C(N)N	TEAD-YAP block 42.5
COc1ccc(-c2ncc(C(=O)NCCN(C(C)C)C(C)C)s2)cn1	none
CN(C)c1ccc2c3c(cccc13)C(=O)N(CCO)C2=O	none
O=C(CN1CCCCCC1)N/N=C/c1ccc(F)c(Br)c1	none
CC(=O)Nc1cnn(-c2ccc(C(=O)NCC3(c4ccccc4)CCCCC3)cc2)c1	none
COc1ccc(C(=O)NNC(=O)CSc2nc3sc(C)c(C)c3c(=O)[nH]2)cc1	none
COc1ccc(C2SCCN2S(=O)(=O)c2ccc(NC(C)=O)cc2)cc1OC (centres undefined)	FBW7 act 1.9
COc1ccc(NC(=S)N2CCN(Cc3ccc4c(c3)OCO4)CC2)cc1	none
CCCN(CCC)C(=O)C(CC)Sc1nc2n[nH]c(C)c2c(=N)n1-c1cccc(OC)c1 (centres undefined)	TEAD-YAP block 50
Clc1cccc(-c2cnc3ccc(NCCc4ccccn4)nn23)c1	TEAD-YAP block 48
COc1ccc(N2CCN(Cc3ccsc3)CC2)cc1	MITF primary 67
O=C1CC(N2CCN(CCO)CC2)C(=O)N1c1cccc(Cl)c1 (centres undefined)	none
COc1ccc(NC(=O)Cn2nnc(-c3ccccc3NC(=O)c3cccs3)n2)cc1	none
COc1ccc(OC)c(NC(=O)CN2C(=O)CC(c3ccco3)Sc3ccccc32)c1 (centres undefined)	none
Nc1ccc(-c2ccc3cnc(Nc4ccc(-n5cnc(N6CCOCC6)n5)cc4)nc3c2)cn1	TEAD-YAP block 64.8

Screening results: PubChem, The Scripps Research Institute Molecular Screening Center
